Screening results (PubChem BioAssay)
FECH inh – inhibitors of human ferrochelatase, primary screen, biochemical, purified FECH, Ni-mesoporphyrin absorbance. calls only at 10 µM (by protocol). actives 3.3% (n = 20,000). Ni-mesoporphyrin absorbance 550 nm;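 active = enzyme reaction rate more than 3 SD below the solvent-only control wells on the same plate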;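 note: lower slope than DMSO wells means FECH inhibition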
Target sequence (P22830 whole entry, looked up): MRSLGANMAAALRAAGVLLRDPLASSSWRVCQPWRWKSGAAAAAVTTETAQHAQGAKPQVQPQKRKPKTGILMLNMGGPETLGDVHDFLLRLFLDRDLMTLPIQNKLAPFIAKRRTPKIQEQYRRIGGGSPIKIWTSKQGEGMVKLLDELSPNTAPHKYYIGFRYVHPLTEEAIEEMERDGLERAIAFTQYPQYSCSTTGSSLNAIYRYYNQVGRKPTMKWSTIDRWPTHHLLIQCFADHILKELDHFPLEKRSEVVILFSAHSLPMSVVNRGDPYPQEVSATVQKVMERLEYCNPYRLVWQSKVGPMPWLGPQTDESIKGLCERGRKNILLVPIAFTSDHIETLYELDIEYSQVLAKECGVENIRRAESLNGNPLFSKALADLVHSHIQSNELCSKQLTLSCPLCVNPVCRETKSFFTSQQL
An asterisk follows results filed as active; i = inactive; + = active, no number. Only a selection was taken, and hits are over-represented in it overall.

SMILES	FECH inh
CCNC(=O)N1CCC(NC(C)COc2ccc3ccc(=O)oc3c2)CC1 (stereo not drawn)	i
CCCC(=O)N(Cc1nc2nc(C)cc(C)n2n1)c1cccc(C)c1	+
CN(C)c1nc2c(c(NCC3(COc4ccccc4)CC3)n1)CCNC2	i
Cc1cccc(CN2CCCN(CC(=O)Nc3ccc(C)c(F)c3)S2(=O)=O)c1	i
COc1ccccc1CNC(=O)c1nc[nH]c1C(=O)NCc1ccccc1	+
Cc1cccc(S(=O)(=O)NCc2nc3cccnc3n2Cc2ccccc2)c1	i
Cc1ccc(Cl)cc1Nc1c(-c2ccc3c(c2)CCCC3)c(=O)c1=O	i
CC(=O)N1CCc2c(sc(NC(=O)c3ccco3)c2-c2nc3ccccc3s2)C1	i
CCc1ccc(NC(=O)Nc2ccc(Sc3c(CC)c(C)nc4ncnn34)cc2)cc1	i
O=C(CN1c2ccc(Br)cc2-c2ccccc2S1(=O)=O)NCC1CCCO1 (stereo not drawn)	+
COc1cccc(-c2cc(N3CCN(S(=O)(=O)c4c(C)noc4C)CC3)ncn2)c1	+
COc1ccc(Cl)cc1NCc1cc(=O)n2[nH]c(NCc3ccc(F)cc3)nc2n1	i
Cc1cc(C)n2nc(CN(C(=O)Cc3ccccc3)c3ccccc3)nc2n1	+
CCc1nnc(CN(C)Cc2cccc(C(=O)Nc3ccnn3C)c2)o1	i
COc1ccc(C2C=C(c3ccccc3)Nc3nc(NS(=O)(=O)c4ccc(C)cc4)nn32)cc1 (stereo not drawn)	i
CCOC(=O)c1cc2ccsc2n1CC(=O)NC1CCCCC1	i
CC(C)(C)c1ccc(-c2nc3nc(CN4CCc5ccccc5C4)cc(=O)n3[nH]2)cc1	+
Cc1cc(C)n2nc(CN(c3ccc(F)cc3)S(=O)(=O)c3ccccc3)nc2n1	i
CC(C)CCNC(=O)c1[nH]cnc1C(=O)NC(c1ccccc1)c1ccccc1	i
CCCN(Cc1ccsc1)C(=O)c1cc(C)c(C)c(S(N)(=O)=O)c1	i
CS(=O)(=O)c1ccc(-c2ccc(CN3CCCC3)cc2)cc1	i
CCc1c(C)nc2ncnn2c1Sc1ccccc1NC(=O)C1CC1	+
CCOC(=O)CCc1c(C)nc2nc(CNc3ccccc3Cl)[nH]n2c1=O	i
O=C(Nc1ncns1)c1cccc(CN2CC[C@H](O)C2)c1	i
CC(c1cccnc1)N(C)C(=O)c1ccc(C#CC(C)(C)O)cc1 (stereo not drawn)	i
SMILES	FECH inh
CC1CNC(=O)CCN1Cc1cn[nH]c1C(=O)O (stereo not drawn)	i
CCn1c(CC2CCNCC2)nn(Cc2nc(COC)no2)c1=O	i
O=C(Nc1nc2n(n1)C(c1ccccc1Cl)C=C(c1ccccc1)N2)c1cccnc1 (stereo not drawn)	i
Cc1ccc(-c2nc(CSc3nc4c(c(=O)[nH]3)CCCC4)c(C)o2)cc1	i
Cc1ccc(S(=O)(=O)Nc2nc3n(n2)C(c2c(F)cccc2Cl)C=C(c2ccccc2)N3)cc1 (stereo not drawn)	+
O=C(NCc1cccnc1)c1ccc(CSc2ncn[nH]2)o1	i
COc1ccc(-c2csc(C)n2)cc1S(=O)(=O)Nc1ccc(S(N)(=O)=O)cc1	i
Cc1cccc(N2CCN(C(=O)Cn3c(=O)c4cnc(-c5ccccc5)nc4n(C)c3=O)CC2C)c1 (stereo not drawn)	i
Cc1ccc(NCc2cc(=O)n3[nH]c(-c4ccc(C(C)(C)C)cc4)nc3n2)cc1C	i
O=C(CN1CCCN(Cc2ccccc2)S1(=O)=O)Nc1ccc(Br)cc1	i
COc1ccc(CNc2nc3nc(CN4CCOCC4)cc(=O)n3[nH]2)cc1	+
O=c1cc(CN2CCN(CCO)CC2)nc2nc(NCc3ccc(Cl)cc3)[nH]n12	i
COc1cccc(C(=O)Nc2cccc(OCc3cc(=O)n4ccc(C)cc4n3)c2)c1	i
Cc1cc(C)n2nc(CN(C(=O)CC(C)C)c3ccccc3)nc2n1	i
Cc1ccc(CNC(=O)CN2C(=O)C3CCCCN3C(=O)c3ccccc32)cc1 (stereo not drawn)	i
COc1ccc(Cn2c(CNC(=O)c3ccc(OC)cc3)nc3cccnc32)cc1	i
COc1ccccc1CNc1ncnc2oc3c(c12)CCCC3	i
COc1cccc(-c2cc(N3CCN(S(=O)(=O)c4cc(OC)ccc4OC)CC3)ncn2)c1	+
O=C(NC1CCCCC1)c1nc[nH]c1C(=O)NC1CCc2ccccc21 (stereo not drawn)	+
CCC1C=CCN1C(=O)c1ccc(-c2ccn[nH]2)cc1 (stereo not drawn)	i
Cn1cnc(-c2ccccc2)c1-c1cccc2cnccc12	i
Cc1cccc2c(=O)n(CCN3CCCC(c4ccccc4)C3)cnc12 (stereo not drawn)	i
CCc1ccc(-n2c(CN3CCN(S(=O)(=O)c4ccccc4)CC3)nc3cccnc32)cc1	i
CC(C)CCNC(=O)c1nc[nH]c1C(=O)N1CCC(O)(c2ccc(Cl)cc2)CC1	i
Cc1ccc(CNC(=O)c2[nH]cnc2C(=O)NCCC(C)C)o1	i
C[C@@]1(O)CCN(C(=O)c2[nH]ncc2Cl)C[C@@H]1Cc1ccccc1	i
CSc1ccc(CNC(=O)COc2cc(C)nc(-c3ccc(C)cc3)n2)cc1	i
